A short description of experiment [1]: CCTE_Simmons_CellTiterGLO_HEK293T: Viability Assessment in CCTE's Assays for Thyroperoxidase (TPO) Inhibition, Simmons Lab (AID 2283665).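 As to AC50: cells exposed to compound for 24 h before readout; actives reduce ATP signal below DMSO vehicle meaning cytotoxicity.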 A digest of the protocol:
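Cells were seeded overnight, then exposed to an eight-point series up to 87.5 uM final for 24 hours. CellTiter-Glo reagent was added and luminescence read after 20 min, giving ATP-based viability versus DMSO.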

The nature of experiment [2]: Tanguay_ZF_120hpf_OTIC_legacy: (Legacy) Oregon State University Tanguay Lab 120 Hour Post-fertilization zebrafish Assay for Otic Vesicle Malformation (AID 2283639). The procedure, abridged:
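Statically exposed wild-type 5D zebrafish embryos, kept sealed and dark at 28C through 120 hours post fertilization, were examined by brightfield microscopy for otic vesicle defects. Responses were recorded as present or absent and analysed relative to DMSO.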

A short description of experiment [3]: Tanguay_ZF_120hpf_PE_legacy: (Legacy) Oregon State University Tanguay Lab 120 Hour Post-fertilization zebrafish Assay for Pericardial Edema (AID 2283640).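 As to AC50: potency for increased incidence of pericardial edema versus DMSO baseline.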 A digest of the protocol: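 Read-out is the presence or absence of pericardial edema at 120 hpf under brightfield, with gain of signal fitted against DMSO controls. Larvae (5D wild-type) were statically exposed at 28C with 0.64% final DMSO.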

Experiment [4] can be described thus: Tanguay_ZF_120hpf_BRAI_legacy: (Legacy) Oregon State University Tanguay Lab 120 Hour Post-fertilization zebrafish Assay for Brain Malformation (AID 2283641). The procedure, abridged:
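Brain malformation in Tropical 5D zebrafish was recorded as a binary endpoint after static compound exposure from early development to 120 hpf at 28C. Activity was analysed against DMSO as negative control.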

Experiment [5] can be described thus: Tanguay_ZF_120hpf_SOMI_legacy: (Legacy) Oregon State University Tanguay Lab 120 Hour Post-fertilization zebrafish Assay for Somite Malformation (AID 2283647). A digest of the protocol: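 5D WT zebrafish; chorion removed 4 hpf; 1 embryo/well from 6 hpf; static exposure to 120 hpf, 28C, 0.64% DMSO final. Endpoint: somite malformation, binary, brightfield. Mortality excluded.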

A short description of experiment [6]: Tanguay_ZF_120hpf_PFIN_legacy: (Legacy) Oregon State University Tanguay Lab 120 Hour Post-fertilization zebrafish Assay for Pectoral Fin Malformation (AID 2283648).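 Also: each larva judged yes or no for fin defect by brightfield with dead larvae skipped.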 A digest of the protocol:
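Scoring of pectoral fin malformation was binary, made at 120 hpf on larvae exposed statically from 6 hpf after enzymatic chorion removal. Activity was fitted upward relative to DMSO controls at 0.64% (vol/vol).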

The nature of experiment [7]: Tanguay_ZF_120hpf_CFIN_legacy: (Legacy) Oregon State University Tanguay Lab 120 Hour Post-fertilization zebrafish Assay for Caudal Fin Malformation (AID 2283649). A digest of the protocol: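 Embryos were collected from Tropical 5D wild-type adults and dechorionated at 4 hpf. At 6 hpf each was exposed, one per well, at 0.64% DMSO and 28C. At 120 hpf fin morphology was scored; dead embryos were excluded.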

Experiment [8] is described as follows: Tanguay_ZF_120hpf_PIG_legacy: (Legacy) Oregon State University Tanguay Lab 120 Hour Post-fertilization zebrafish Assay for Pigmentation Malformation (AID 2283650). A digest of the protocol:
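Endpoint is incidence of abnormal pigmentation at 120 hpf in dechorionated 5D zebrafish exposed singly from 6 hpf at 28C, DMSO vehicle at 0.64%. Embryos dying by 24 or 120 hpf are excluded from scoring.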

A short description of experiment [9]: Tanguay_ZF_120hpf_CIRC_legacy: (Legacy) Oregon State University Tanguay Lab 120 Hour Post-fertilization zebrafish Assay for Circulatory Malformation (AID 2283651). The procedure, abridged: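 Embryos are dechorionated at 4 hpf, plated one per well at 6 hpf, then held under static exposure at 28C until 120 hpf. Malformations are recorded as binary calls; mortality excludes other endpoints.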

Experiment [10] is described as follows: Tanguay_ZF_120hpf_SWIM_legacy: (Legacy) Oregon State University Tanguay Lab 120 Hour Post-fertilization zebrafish Assay for Swim Bladder Malformation (AID 2283654).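 Also: swim bladder malformation in each larva scored yes or no under brightfield.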 The procedure, abridged:
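Static waterborne exposure of single dechorionated Tropical 5D zebrafish embryos, 6–120 hpf, 28C, 0.64% DMSO final. Read-out: swim bladder malformation, present/absent, relative to DMSO negative control; trimethyltin chloride 5uM served as positive control.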

Experiment [11] in a line: Tanguay_ZF_120hpf_NC_legacy: (Legacy) Oregon State University Tanguay Lab 120 Hour Post-fertilization zebrafish Assay for Notochord and Tail Malformation (AID 2283656). A digest of the protocol: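 Binary scoring of notochord distortion by brightfield microscopy; embryos dying were not scored. Wild-type Tropical 5D embryos, chorion removed, exposed singly and statically from 6 to 120 hpf, 28C, sealed, 0.64% DMSO.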

Experiment [12] can be described thus: Tanguay_ZF_120hpf_TR_legacy: (Legacy) Oregon State University Tanguay Lab 120 Hour Post-fertilization zebrafish Assay for Touch Response (AID 2283667). A digest of the protocol:
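Readout is presence or absence of touch response in 120 hpf zebrafish larvae, assessed by brightfield observation after continuous static exposure at 28C. Final vehicle was 0.64% (vol/vol) DMSO.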

Experiment [13] in a line: STM_H9_OrnithineISnorm_perc: Stemina devTOX quickPredict H9 human embryonic stem cell (hESC)-based Assay for Ornithine (ORN) Metabolite Biomarker, Normalized (AID 2283712; active = hit-call score of the fitted dose curve at least 0.9, where 1 is the maximum; inactive = score below 0.9;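 also: ornithine released into spent medium during last day measured by mass spectrometry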). The procedure, abridged:
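Ornithine secreted by H9 hESCs after 72h compound treatment (daily media/compound renewal) was quantified in final-day media by UPLC-HRMS. Values are isotope-standard-normalized, expressed relative to 0.1% DMSO, fitted in positive direction.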

Experiment [14] in a line: STM_H9_CystineISnorm_perc: Stemina devTOX quickPredict H9 human embryonic stem cell (hESC)-based Assay for Cystine (CYSS) Metabolite Biomarker, Normalized (AID 2283713; active = hit-call score of the fitted dose curve at least 0.9, where 1 is the maximum; inactive = score below 0.9). The procedure, abridged: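 Cells are held undifferentiated and treated for 72h, receiving fresh medium with compound every 24h. Cystine secreted during the final day is quantified by UPLC-HRMS against a labeled spike-in, then expressed relative to the DMSO vehicle median.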

A short description of experiment [15]: CCTE_Padilla_ZF_144hpf_TERATOSCORE: (Legacy) CCTE's 144 Hour Post-fertilization zebrafish Assay Teratoscore, Padilla Lab (AID 2283679; active = hit-call score of the fitted dose curve at least 0.9, where 1 is the maximum; inactive = score below 0.9;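 as to AC50: zebrafish embryos with chorions exposed by immersion from 6-8 hpf to 5 dpf with daily renewal; teratogenicity score from eye scoring of death hatching and malformations at 144 hpf; higher score means more developmental defects relative to DMSO baseline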). A digest of the protocol: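 Larvae scored by eye at 144 hpf for death, hatching and malformations after a day in clean Hanks'. Before that, daily-renewed exposure at 80 uM (0.4% DMSO, 26C) from roughly 6-8 hpf through 5 dpf, 4 embryos per chemical.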

Results filed as inconclusive are left out. Activity calls are given as the source filed them. The calls were made as follows, unless noted: active = hit-call score of the fitted dose curve at least 0.9, where 1 is the maximum; inconclusive = response in the unintended direction; inactive = score below 0.9.

For the compound `CCOc1ccc(N)cc1`, the AC50 in experiment [1] was 28.4 µM (active).
On to `COC(=O)Nc1cccc(OC(=O)Nc2cccc(C)c2)c1`, for which the call in experiment [1] was inactive.
The same measure, in the same setting: to `CCOP(=S)(OCC)SCS(=O)(=O)C(C)(C)C` belongs “inactive”.
With `O=C1c2ccccc2C(=O)C1C(=O)C(c1ccccc1)c1ccc(Cl)cc1` (configuration not stated), in experiment [1], the AC50 is 36.4 µM (active).
On to `Clc1cccc(Cl)c1Cl`, for which the compound was called inactive in experiment [2], in experiment [3], in [4], in [5], in experiment [6] and in [7]. Besides, the call in experiment [8], in experiment [9], in [10], in experiment [11] and in experiment [12] was inactive.
As for `OCCN(CCO)CCO`, the outcome in experiment [2], in experiment [3], in experiment [4], in experiment [5], in experiment [6] and in experiment [7] was inactive. Moreover, the compound was classed as inactive in experiment [8], in [9], in experiment [10], in experiment [11] and in experiment [14]. Moreover, the AC50 in [13] is 0.0236 µM (active).
On to `CC(C)O.CC(C)O.OCCN(CCO)CCO.OCCN(CCO)CCO.[Ti]`, for which the result in experiment [2], in [3], in experiment [4], in experiment [5], in experiment [8] and in experiment [9] was inactive. Moreover, the call in experiment [10], in experiment [11], in experiment [12], in experiment [15] and in [13] was inactive. For the same compound, the AC50 in [14] is 74.1 µM (active).
Consider `Oc1c(Cl)cc(Cl)cc1Cl`, for which the compound was called inactive in experiment [2], in [3], in [5], in [6], in experiment [7] and in experiment [8]. Moreover, the compound was classed as inactive in [9], in experiment [10], in experiment [11] and in experiment [12]. For the same compound, the AC50 in experiment [15] is 3.97 µM (active).
`COc1ccccc1N`: the result in experiment [4], in experiment [6], in experiment [8], in experiment [9], in experiment [10] and in experiment [1] was inactive. For the same compound, the compound was called inactive in experiment [12].
`N#Cc1cccnc1`: the result in experiment [2], in experiment [3], in experiment [4], in experiment [5], in experiment [6] and in [7] was inactive. Further, the outcome in experiment [8], in experiment [9], in experiment [10], in experiment [11] and in [12] was inactive.
In the case of `O=C(CBr)c1ccc(O)cc1`, the call in experiment [1] was inactive.
For the compound `CN(C)C(=S)S`, the AC50 in experiment [3] was 3.42 µM (active); in experiment [11], 1.05 µM (active); in experiment [1], 8.68 µM (active); in experiment [15], 12.4 µM (active); in experiment [13] it was 66.3 µM (active); in experiment [14], 75.9 µM (active). In addition, the result in experiment [4], in experiment [5], in experiment [6], in experiment [8], in experiment [9] and in experiment [10] was inactive. Moreover, in experiment [12], the compound was called inactive.

By AC50 is commonly meant the midpoint of the concentration-response curve, whichever way the signal moves.

Source of the values: PubChem BioAssay (EPA / NIEHS).
